Results published in the supplement of paper PMC6555819.

Legend:
Assay in all cases: PBM binding z-score (relative to random genomic background probes); higher = stronger binding; sequences stand for … in GC…GCGATTGACAGCGTAGAATGAAGG
[1] = system: FXR:RXRa (NR concentration 270 nM, RXRa partner concentration 90 nM)
Method in brief: (§1)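 Binding z-scores take random background probes as their reference. They come from custom Agilent 4×180K protein-binding microarrays incubated 1 h with ligand-free nuclear receptor dimers, with antibodies against each partner (one per run) detecting binding. Scanned fluorescence was regression-normalized.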

[2] = system: LXRa:RXRa (NR concentration 270 nM, RXRa partner concentration 90 nM)
Method in brief: as §1

[3] = system: LXRa homodimer (NR concentration 270 nM)
Method in brief: as §1

[4] = system: LXRb:RXRa (NR concentration 270 nM, RXRa partner concentration 90 nM)
Method in brief: as §1

[5] = system: LXRb homodimer (NR concentration 270 nM)
Method in brief: as §1

[6] = system: PPARa:RXRa (NR concentration 270 nM, RXRa partner concentration 90 nM)
Method in brief: as §1

[7] = system: PPARg:RXRa (NR concentration 180 nM, RXRa partner concentration 90 nM)
Method in brief: as §1

[8] = system: PPARg:RXRa 270nM:90nM, anti-RXR (NR concentration 270 nM, RXRa partner concentration 90 nM)
Method in brief: as §1

[9] = system: PPARg:RXRa 30nM:10nM, anti-RXR (NR concentration 30 nM, RXRa partner concentration 10 nM)
Method in brief: as §1

[10] = system: PPARg:RXRa 90nM:30nM, anti-RXR (NR concentration 90 nM, RXRa partner concentration 30 nM)
Method in brief: as §1

[11] = system: PPARg:RXRa DBDmut IVT, anti-RXR (DBD mutation: RXRa K156A/R161A, NR concentration 270 nM, RXRa partner concentration 90 nM)
Method in brief: as §1

[12] = system: PPARg:RXRa IVT, anti-PPARg (NR concentration 270 nM, RXRa partner concentration 90 nM)
Method in brief: as §1

[13] = system: PPARg DBDmut:RXRa IVT, anti-PPARg (DBD mutation: PPARg1 K132A/R137A, NR concentration 270 nM, RXRa partner concentration 90 nM)
Method in brief: as §1

[14] = system: PPARg DBDmut IVT, anti-PPARg (DBD mutation: PPARg1 K132A/R137A, NR concentration 270 nM)
Method in brief: as §1

[15] = system: PPARg homodimer (NR concentration 180 nM)
Method in brief: as §1

[16] = system: PXR:RXRa (NR concentration 270 nM, RXRa partner concentration 90 nM)
Method in brief: as §1

[17] = system: PXR homodimer (NR concentration 270 nM)
Method in brief: as §1

[18] = system: RARa:RXR (NR concentration 270 nM, RXRa partner concentration 90 nM)
Method in brief: as §1

[19] = system: RARa homodimer (NR concentration 270 nM)
Method in brief: as §1

[20] = system: RARb:RXRa (NR concentration 270 nM, RXRa partner concentration 90 nM)
Method in brief: as §1

Row | Sequence | PBM binding z-score [1] | PBM binding z-score [2] | PBM binding z-score [3] | PBM binding z-score [4] | PBM binding z-score [5] | PBM binding z-score [6] | PBM binding z-score [7] | PBM binding z-score [8] | PBM binding z-score [9] | PBM binding z-score [10] | PBM binding z-score [11] | PBM binding z-score [12] | PBM binding z-score [13] | PBM binding z-score [14] | PBM binding z-score [15] | PBM binding z-score [16] | PBM binding z-score [17] | PBM binding z-score [18] | PBM binding z-score [19] | PBM binding z-score [20]
1 | CAACCTAGGTCACAGAGGTCAAAGTCCGTGCGTA | 7.56 | 6.89 | 7.7 | 6.74 | 2.06 | 6.1 | 7.27 | 6.89 | 3.63 | 6.19 | 5.47 | 5.9 | 0.378 | -0.0572 | 6.18 | 6.95 | 12.5 | 7.87 | 2.8 | 5.39
2 | CCGAGTAGGTTATGGGACATTCAGGCAACGGTGA | 0.111 | 0.356 | 0.00939 | 0.277 | 0.141 | 0.923 | 1.53 | 2.35 | 0.542 | 1.74 | 3.53 | 2.6 | -0.291 | -0.241 | 1.11 | -0.0515 | 0.264 | 0.315 | 0.595 | 0.813
3 | TCTTGTAGATCAGCAGGTTACGAAAGCTGGCCAA | 0.0711 | -0.119 | -0.159 | 0.185 | -0.369 | 0.613 | -0.304 | 1.48 | 2.34 | 1.87 | 1.6 | 0.645 | -0.743 | -0.301 | -0.303 | -0.0656 | -0.456 | 0.298 | -0.436 | 0.143
4 | AGAATGAGGTTATACGTAGCTCAGGGAAGAAAGT | 1.61 | 1.23 | -0.204 | 1.05 | -0.347 | 2.86 | 1.46 | 1.95 | 0.439 | 1.23 | 3.72 | 1.8 | 0.808 | 0.83 | 0.431 | 0.653 | 0.0212 | 1.15 | 0.35 | 1.11
5 | TCATATAGGTAAATGCTAGGTGAAAGACCGATCT | 1.17 | 1.12 | 0.232 | 0.72 | -0.0647 | 1.48 | 1.22 | 2.38 | 3.79 | 2.96 | 3.73 | 2.45 | 1.16 | 1.31 | 1.02 | 0.594 | 0.174 | 0.931 | 0.867 | 0.44
6 | CATACAGGATCAGCTAGGCCAGAGTAGGGACGGC | -0.21 | -0.464 | 0.0266 | -0.7 | -0.0365 | -0.466 | 0.558 | -0.422 | -0.274 | -0.505 | -0.103 | -0.208 | 0.289 | 0.351 | 0.422 | -0.609 | -0.0917 | -0.441 | 0.241 | -0.093
7 | TCTAGCGGGCCAGAGGGTCACTCAAGAGGTACGG | 0.839 | 0.883 | -0.748 | 1.08 | -1.43 | 2.37 | 1.3 | 2.42 | 1.68 | 2.48 | 0.727 | 0.801 | -0.857 | -1.59 | -0.0821 | 1.64 | -0.599 | 2.17 | -0.431 | 2.2
8 | TGTCAAAGTTCAAAGGTAACGTATGTATCCACAC | 7.33 | 6.48 | 4.88 | 4.63 | 1.63 | 5.67 | 8.6 | 7.61 | 5.63 | 7.23 | 0.0702 | 4.53 | 1.85 | 1.93 | 2.61 | 5.65 | 3.95 | 6.64 | 1.84 | 5.04
9 | CCAACTGGGCCAAAGGTCATTGATTCCAATGCTC | 4.93 | 4.78 | 3.93 | 4.85 | 0.383 | 6.66 | 12.4 | 10.4 | 10.8 | 11.4 | 5.49 | 7 | 0.378 | 1.89 | 3.57 | 5.33 | 1.49 | 6.04 | 0.958 | 4.35
10 | TCTATTAGTTGAATGGCAACCGACGAGTCCGTTT | 1.04 | 1.04 | 0.119 | 1.01 | 0.477 | 0.96 | -0.00847 | 2.18 | 3.81 | 2.92 | 2.47 | 0.106 | 0.422 | 0.888 | 1.27 | 0.794 | 0.892 | 0.79 | 1.08 | 0.622
11 | CGTCCAATGTCATAGGAGGTCAGTGAAGACAGAT | 3.22 | 4.74 | 1.21 | 2.36 | 0.0659 | 2.66 | 0.938 | 0.958 | 0.0922 | 0.565 | 0.186 | 1.95 | 0.476 | 0.254 | 1.72 | 3.91 | 0.941 | 2.69 | 0.765 | 2.9
12 | TTACCAAGGTGAGCTGAGGTCGATGATCCAACTC | 2.13 | 0.545 | -0.604 | 0.0564 | -1.26 | 1.2 | 0.288 | 0.701 | -0.265 | 0.0498 | 0.764 | 2.27 | -0.223 | -0.4 | -0.24 | 3.58 | -0.352 | 1.23 | -0.656 | 1.72
13 | TATACAGGGTCAAAGGCCATAGTACGAATGTCGA | 7.3 | 6.15 | 2.85 | 5.09 | 2.38 | 6.27 | 9.09 | 7.76 | 6.42 | 8.54 | 2.29 | 5.22 | 3.81 | 1.65 | 2.99 | 4.83 | 0.657 | 6.64 | 1.1 | 4.56
14 | CGTAGCAGGCCAGGGTCACTCAAGCATTTCGCTT | 2.18 | 1.78 | -0.329 | 2.14 | -1.14 | 2.89 | 0.663 | 1.49 | -0.228 | 0.716 | 0.638 | 1.11 | -0.725 | -1.16 | 0.494 | 2.28 | -0.189 | 2.69 | -0.182 | 2.66
